Screening data from PubChem.
This is a sample that favours compounds with a hit; in the whole collection about 1.3% have one here.
MEX-5 binding – C. elegans MEX-5 TCR-2 RNA binding activity; Q9XUB2; activity score (negative = inhibition of binding), % at 10 µM; MEX-5/FITC-TCR2 RNA binding, fluorescence polarization; hits give low values; 0.38% of 300,000 active; AID 1832;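 active means inhibition past about -25% in most replicates, and total fluorescence under double the plate's negative control median, limit read from the data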;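 further: 0% = DMSO and -100% = 5 µM competing unlabeled TCR2 RNA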
Bcl-xL primary – inhibitors of human Bcl-xL; AID 2129; Q07817; inhibition, % at 10.9 µM; GST-Bcl-xL / FITC-Bim BH3 peptide fluorescence polarization; 0.7% of 320,000 active;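 active means inhibition above the mean of all tested compounds plus 3 SD, cutoff set per campaign, cut at about 30% in these data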;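 further: 0% = DMSO wells and 100% = unlabeled Bim-BH3 peptide competitor; inhibitors lower millipolarization by displacing the labeled peptide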
Target sequence (Q07817 whole entry, looked up): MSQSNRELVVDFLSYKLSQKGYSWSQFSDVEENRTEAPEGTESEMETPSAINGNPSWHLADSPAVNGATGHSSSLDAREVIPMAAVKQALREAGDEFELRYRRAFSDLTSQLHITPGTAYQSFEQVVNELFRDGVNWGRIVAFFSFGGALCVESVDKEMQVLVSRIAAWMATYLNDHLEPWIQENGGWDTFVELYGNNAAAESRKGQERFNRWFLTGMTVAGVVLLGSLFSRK
EBV gp42 block – EBV gp42 inhibition; AID 1085; 0.42% of 220,000 active; Fluorescence polarization binding assay, mP read-out; inhibition, % (tested at 21.74 µM); Q1HVG2; in the data active means inhibition above about 50%
Target sequence (Q1HVG2 whole entry, looked up): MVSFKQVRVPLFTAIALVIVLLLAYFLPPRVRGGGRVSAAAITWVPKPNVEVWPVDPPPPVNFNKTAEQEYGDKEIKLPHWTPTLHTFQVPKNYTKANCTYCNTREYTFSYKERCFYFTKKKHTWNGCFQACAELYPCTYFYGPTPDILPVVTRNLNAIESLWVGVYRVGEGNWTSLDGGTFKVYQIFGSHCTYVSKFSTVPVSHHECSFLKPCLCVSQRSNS
MCL1 BIM primary – inhibitors of human MCL1 binding to BIM-BH3 peptide | GST-MCL1 / FITC-Bim-BH3 fluorescence polarization | inhibition, % at 10.9 µM | 0.68% of 320,000 active;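 active means inhibition above the mean inhibition of all tested compounds plus 3 SD, set per campaign, cut at about 40% in these data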;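 further: 0% = DMSO wells and 100% = unlabeled Bim-BH3 peptide control; higher means more loss of mP so more displacement of Bim peptide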
GLD-1 RNA inh – GLD-1-TGE RNA interaction inhibition (C. elegans). inhibition, % at 5.96 µM. Q17339. purified GLD-1 + fluorescein TGE RNA, fluorescence polarization. 0.44% of 320,000 active;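 active means percent inhibition above a per-plate cutoff, the plate mean of test compounds plus 3 SD, cut at about 30% in these data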;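 further: 0% = DMSO wells with GLD-1 and probe and 100% = wells lacking GLD-1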
* hit, by the source's call; ? = inconclusive; · = not tested or not shown; + = active, no number.

SMILES	MEX-5 binding	Bcl-xL primary	EBV gp42 block	MCL1 BIM primary	GLD-1 RNA inh
O=C(C1CCC(=O)N(C2CC2)C1)N1CCC(Oc2ccccc2F)CC1 (centres undefined)	-0.5	3.9	·	1.5	9.9
CC(=O)N1c2ccc(S(=O)(=O)N3CCCC(C(=O)Nc4ccc(F)cc4)C3)cc2CC1C (centres undefined)	0.5	73.1*	·	10.9	-0.6
CC(C)Oc1ccc(NC(N)=O)cc1	-1.0	-0.3	-1.6	2.5	6.0
Cc1ccnc(NC(=O)CCC(=O)N(CC(=O)NC(C)(C)C)c2ccc(F)c(Cl)c2)c1	-0.4	1.2	-2.9	-4.9	-5.1
CCCS(=O)(=O)c1c(S(=O)(=O)CCC)c2c(N)cccn2c1C(=O)c1ccccc1	-2.5	8.3	8.4	-4.8	18.1
Cc1ccc(S(=O)(=O)C(C#N)c2nc3ccccc3nc2N2CC(C)OC(C)C2)cc1C (centres undefined)	-58.9*	10.9	-9.3	9.3	6.2
OCCOc1ccc(C2=NCCO2)cc1	-49.8*	-2.2	2.8	6.6	0.6
CCOC(=O)c1sc(NC(=O)CSc2n[nH]c(-c3ccncc3)n2)c(C#N)c1C	-0.2	-3.5	-29.6	-2.5	3.8
COc1ccccc1CNC(=O)c1ccc2ccccc2n1	6.4	8.3	·	2.2	1.7
CCOc1cc(/C=C(\C#N)c2nc3ccccc3[nH]2)ccc1OC(C)C(=O)O (centres undefined)	-30.4*	5.8	·	0.5	-7.7
Cn1cc(C2=C(c3ccc(Cl)cc3Cl)C(=O)NC2=O)c2ccccc21	?	60.5*	·	24.0	-9.9
COc1ccccc1CNC(=O)C(C)NS(=O)(=O)c1ccc(Br)cc1 (centres undefined)	1.8	0.6	-16.1	-3.1	1.3
O=C1CC2(CCN(C(=O)c3ccc([N+](=O)[O-])cc3)CC2)Oc2ccccc21	4.0	6.3	·	4.2	-0.5
COc1ccc(C(=O)/C=C/C(=O)N(Cc2ccccc2OC)C(C(=O)NC2CCCCC2)c2ccncc2)c(O)c1 (centres undefined)	0.3	9.1	-9.6	6.6	3.7
N#Cc1ccccc1OCCN1C(=O)c2ccccc2C1=O	1.9	5.5	-14.3	9.5	10.8
CCN1CCc2c(sc(NC(=O)c3ccc4ccccc4c3)c2C(N)=O)C1	-45.8*	-33.1	·	-52.9	-82.5
CCOC(=O)NC(=O)/C(C#N)=C\Nc1sccc1C(=O)OC	-7.9	+	12.2	+	+
CCN1/C(=C/C(C)=C/c2sc3ccccc3[n+]2CC)Sc2ccccc21	4.8	33.5*	-40.9	16.5	+
COc1ccc(/C=C2\C(=O)NC(=S)N2C(=O)c2ccc(C)cc2)cc1	-26.1*	-28.5	-25.1	-53.1	-24.2
O=C(O)c1cc(-c2ccc(/C=c3\sc4nc5ccc(Br)cc5n4c3=O)o2)ccc1Cl	-28.8*	-26.8	·	-8.3	-52.1
Cc1c(C(=O)Nc2ccc(F)cc2)cn2c(nc3ccccc32)c1C#N	-3.3	-2.7	-14.0	-12.7	-2.9
Cc1cc(C(=O)N/N=C/c2ccc(-c3ccc([N+](=O)[O-])cc3C)o2)n[nH]1	-15.7	12.5	·	12.3	-6.5
CC(=O)C1=NOC2C(=O)N(c3ccc(Cl)cc3)C(=O)C12 (centres undefined)	2.4	1.3	·	-0.1	-4.0
CC(=O)Nc1ccc(S(=O)(=O)NNC(=O)c2cccc([N+](=O)[O-])c2)cc1	1.9	·	·	·	·
Oc1c(Cl)cc(Cl)cc1Sc1cc(Cl)cc(Cl)c1O	-4.4	19.5	46.4	53.5*	-2.0
SMILES	MEX-5 binding	Bcl-xL primary	EBV gp42 block	MCL1 BIM primary	GLD-1 RNA inh
CC1(C)OC2CC3C4CC(F)C5=CC(=O)C=CC5(C)C4(F)C(O)CC3(C)C2(C(=O)CO)O1 (centres undefined)	0.4	56.9*	·	52.9*	12.3
CC(C)N1CCc2c(sc(N)c2C#N)C1	?	46.8*	-19.6	43.2*	-74.7
O=C1NC(=S)N(C(=O)c2ccc(F)cc2)/C1=C/c1cccnc1	0.7	3.5	-5.2	-5.0	1.6
COC(=O)CCC(=O)OC1(C)C(=O)C=C2C=C(C3CC3)N(Cc3ccc(OC)cc3)C=C2C1=O (centres undefined)	-15.7	36.6*	21.9	35.2	27.2
O=CN1CCN(S(=O)(=O)c2ccc(S(=O)(=O)NC3CCCCC3)cc2)CC1	2.0	-2.4	·	-6.4	-7.0
COc1cccc(-n2c([S-])c(C(=O)Nc3ccc(S(=O)(=O)N4CCOCC4)cc3)[n+]3cc(C(N)=O)ccc23)c1	-1.9	35.7*	-2.9	35.2	22.6
